# Experimental data reported in PubChem BioAssay (EPA / NIEHS).
# Values joined by “and” are separate entries in the source; they are usually repeats but may differ in a detail not shown here. Equal values may be shown once. Inconclusive results are not listed. Where a structure was tested more than once in an assay, its records may differ in their call. Active and inactive are the calls of the source. Rule for the calls, unless noted: active = hit-call score of the fitted dose curve at least 0.9, where 1 is the maximum; inconclusive = response in the unintended direction; inactive = score below 0.9.
# Legend:
# [1] = read-out: xenobiotic metabolism (CYP1A1), CYP1A1 (gene 1543); test: CLD_CYP1A1_24hr: CellzDirect (CLD) Gene Expression Assay for xenobiotic metabolism (CYP1A1) at 24 hours (AID 2283673);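 note: CYP1A1 mRNA level by quantitative nuclease protection with chemiluminescence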
# Summary of the method: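 Transcript levels were read at 24 h by qNPA chemiluminescence in human liver primary cells. Cells got daily fresh dosing at multiple concentrations (vehicle 0.2% DMSO). Induction fitted upward against DMSO; phase-contrast cytotoxicity annotated.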
# [2] = CLD_ACTIN_6hr: CellzDirect (CLD) Gene Expression Assay for Baseline Control (Actin) at 6 hours (AID 2283676);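 note: active means increased actin mRNA relative to DMSO vehicle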
# Summary of the method: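 Baseline actin transcript level measured by qNPA (S1 nuclease protection, chemiluminescence) in human hepatocyte cultures 6 h after chemical exposure; 0.2% DMSO vehicle as reference, cytotoxicity noted from morphology.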
# [3] = CCTE_Padilla_ZF_144hpf_TERATOSCORE: (Legacy) CCTE's 144 Hour Post-fertilization zebrafish Assay Teratoscore, Padilla Lab (AID 2283679; active = hit-call score of the fitted dose curve at least 0.9, where 1 is the maximum; inactive = score below 0.9;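 for AC50: zebrafish embryos with chorions exposed by immersion from 6-8 hpf to 5 dpf with daily renewal; teratogenicity score from eye scoring of death hatching and malformations at 144 hpf; higher score means more developmental defects relative to DMSO baseline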)
# Summary of the method: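 Larvae scored by eye at 144 hpf for death, hatching and malformations after a day in clean Hanks'. Before that, daily-renewed exposure at 80 uM (0.4% DMSO, 26C) from roughly 6-8 hpf through 5 dpf, 4 embryos per chemical.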
# [4] = read-out: Cytochrome P450 2B6 (Homo sapiens) (UniProt P20813); test: CLD_CYP2B6_24hr: CellzDirect (CLD) Gene Expression Assay for xenobiotic metabolism (CYP2B6) at 24 hours (AID 2283686)
# Summary of the method: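 qNPA chemiluminescent measurement of mRNA at 24 hours in human primary hepatocyte cultures from two donor preparations, with daily fresh dosing and 0.2% DMSO vehicle as baseline. Morphology-based cytotoxicity flagged yes/no.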
# [5] = read-out: Cytochrome P450 3A4 (Homo sapiens) (UniProt P08684); test: CLD_CYP3A4_24hr: CellzDirect (CLD) Gene Expression Assay for xenobiotic metabolism (CYP3A4) at 24 hours (AID 2283689)
# Summary of the method: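 CYP3A4 mRNA induction read by quantitative nuclease protection (chemiluminescence) 24 hr after dosing. Cultured human hepatocytes (two donor preparations) treated daily, vehicle 0.2% DMSO; phase-contrast morphology annotates cytotoxicity.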
# [6] = read-out: organic anion transporter (SLCO1B1), SLCO1B1 (gene 10599); test: CLD_SLCO1B1_24hr: CellzDirect (CLD) Gene Expression Assay for organic anion transporter (SLCO1B1) at 24 hours (AID 2283690)
# Summary of the method: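 SLCO1B1 mRNA induction read at 24 h by quantitative nuclease protection assay (chemiluminescence), analyzed against DMSO baseline. Human hepatocyte cultures from separate donors received fresh dosing solutions daily; vehicle 0.2% DMSO; cytotoxicity flagged by phase-contrast morphology.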
# [7] = read-out: HMG-CoA synthase (HMGCS2), HMGCS2 (gene 3158); test: CLD_HMGCS2_24hr: CellzDirect (CLD) Gene Expression Assay for HMG-CoA synthase (HMGCS2) at 24 hours (AID 2283691)
# Summary of the method: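 qNPA with S1 nuclease digestion and chemiluminescent detection gave HMGCS2 transcript levels, fitted upward against 0.2% DMSO vehicle. Cultured human hepatocytes (two donors) received fresh compound daily and were harvested at 24 h; phase-contrast morphology flagged cytotoxicity.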
# [8] = read-out: Glyceraldehyde-3-phosphate dehydrogenase (Homo sapiens) (UniProt P04406); test: CLD_GAPDH_24hr: CellzDirect (CLD) Gene Expression Assay for Baseline Control (Glyceraldehyde 3-phosphate dehydrogenase) at 24 hours (AID 2283692)
# Summary of the method: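 GAPDH baseline-control readout: qNPA chemiluminescent mRNA signal in human primary hepatocytes harvested 24 h after daily dosing, normalised to 0.2% DMSO with positive fitting direction; cytotoxicity annotated by phase-contrast morphology.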
# [9] = read-out: glucuronosyltransferase (UGT1A1), UGT1A1 (gene 54658); test: CLD_UGT1A1_24hr: CellzDirect (CLD) Gene Expression Assay for glucuronosyltransferase (UGT1A1) at 24 hours (AID 2283696)
# Summary of the method: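 UGT1A1 transcript induction was measured by quantitative nuclease protection assay (chemiluminescence) in human hepatocyte cultures 24 h after daily fresh dosing, with 0.2% DMSO as vehicle and baseline.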
# [10] = read-out: Cytochrome P450 2B6 (Homo sapiens) (UniProt P20813); test: CLD_CYP2B6_48hr: CellzDirect (CLD) Gene Expression Assay for xenobiotic metabolism (CYP2B6) at 48 hours (AID 2283699);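 note: actives raise transcript level above DMSO so potency reflects induction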
# Summary of the method: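 CYP2B6 transcript induction, read by quantitative nuclease protection (S1 digestion, chemiluminescent detection) 48 h after dosing, is fitted upward against 0.2% DMSO. Cultured human liver primary cells, two donor preparations, received fresh chemical daily over multiple concentrations.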
# [11] = read-out: Cytochrome P450 2C19 (Homo sapiens) (UniProt P33261); test: CLD_CYP2C19_48hr: CellzDirect (CLD) Gene Expression Assay for xenobiotic metabolism (CYP2C19) at 48 hours (AID 2283700);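 note: fitted upward so actives raise CYP2C19 mRNA above the 0.2% DMSO vehicle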
# Summary of the method: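 CYP2C19 mRNA induction read by chemiluminescent quantitative nuclease protection assay after 48 h, with fresh compound added daily for two days to cultured human liver hepatocytes. Activity fitted upward against 0.2% DMSO vehicle.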
# [12] = read-out: alkyl and aryl transferase (GSTA2), GSTA2 (gene 2939); test: CLD_GSTA2_24hr: CellzDirect (CLD) Gene Expression Assay for alkyl and aryl transferase (GSTA2) at 24 hours (AID 2283693)
# Summary of the method: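 GSTA2 transcript levels were quantified by quantitative nuclease protection assay in primary human hepatocytes 24 h after daily dosing with fresh solutions at multiple concentrations; 0.2% DMSO vehicle as baseline, cytotoxicity flagged morphologically.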
# [13] = read-out: ABC Transporter (ABCB1), ABCB1 (gene 5243); test: CLD_ABCB1_48hr: CellzDirect (CLD) Gene Expression Assay for ABC Transporter (ABCB1) at 48 hours (AID 2283695);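 for AC50: potency for induction meaning increase of mRNA over DMSO vehicle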
# Summary of the method: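 ABCB1 mRNA was measured by quantitative nuclease protection assay (chemiluminescence) 48 h after dosing. Human hepatocyte cultures from two separate donors received fresh dosing solutions daily for two days, with 0.2% DMSO as vehicle. Positive-direction fit against DMSO.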
# [14] = read-out: ABC Transporter (ABCB11), ABCB11 (gene 8647); test: CLD_ABCB11_48hr: CellzDirect (CLD) Gene Expression Assay for ABC Transporter (ABCB11) at 48 hours (AID 2283697)
# Summary of the method: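 Induction of ABCB11 mRNA relative to 0.2% DMSO, measured at 48 h by qNPA chemiluminescence. Cultured human hepatocytes (two donors) received fresh dosing solutions at several concentrations on two consecutive days.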
# [15] = read-out: Cytochrome P450 2C19 (Homo sapiens) (UniProt P33261); test: CLD_CYP2C19_24hr: CellzDirect (CLD) Gene Expression Assay for xenobiotic metabolism (CYP2C19) at 24 hours (AID 2283687);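 note: activity means mRNA induction above DMSO vehicle baseline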
# Summary of the method: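 CYP2C19 mRNA was quantified by qNPA chemiluminescence after 24 h of daily dosing of cultured human primary hepatocytes from two donors; vehicle was 0.2% DMSO, and increases over DMSO baseline were fitted.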
# [16] = read-out: Cytochrome P450 (CYP24A1_1), CYP24A1 (gene 1591); test: LTEA_HepaRG_CYP24A1_1: Life Technologies and Expression Analysis (LTEA) Assay for Cytochrome P450 (CYP24A1_1) using HepaRG (AID 2283671; active = hit-call score of the fitted dose curve at least 0.9, where 1 is the maximum; inactive = score below 0.9); conditions: mRNA level, 48 h; actives raise or lower the signal
# Summary of the method: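 Cultures of human HepaRG were treated in duplicate for 48 h (0.5% DMSO vehicle, highest dose 100 uM). CYP24A1 mRNA by qRT-PCR, normalized to ACTB, GAPDH, POLR2A.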
# [17] = read-out: glucuronosyltransferase (UGT1A1), UGT1A1 (gene 54658); test: CLD_UGT1A1_6hr: CellzDirect (CLD) Gene Expression Assay for glucuronosyltransferase (UGT1A1) at 6 hours (AID 2283672)
# Summary of the method: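 UGT1A1 mRNA induction, read by quantitative nuclease protection assay, 6 h after dosing primary human hepatocytes (two donors, 0.2% DMSO vehicle). Gain of signal fitted relative to vehicle.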
# [18] = read-out: Cytochrome P450 2C9 (Homo sapiens) (UniProt P11712); test: CLD_CYP2C9_24hr: CellzDirect (CLD) Gene Expression Assay for xenobiotic metabolism (CYP2C9) at 24 hours (AID 2283688)
# Summary of the method: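 Induction of CYP2C9 mRNA was quantified by quantitative nuclease protection assay (chemiluminescence), gain of signal versus 0.2% DMSO vehicle, 24 h after dosing. Human primary hepatocytes (two donors) received fresh chemical daily at multiple concentrations; morphology-based cytotoxicity flagged yes/no.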
# Glyceraldehyde-3-phosphate dehydrogenase (Homo sapiens), sequence (P04406 whole entry, looked up): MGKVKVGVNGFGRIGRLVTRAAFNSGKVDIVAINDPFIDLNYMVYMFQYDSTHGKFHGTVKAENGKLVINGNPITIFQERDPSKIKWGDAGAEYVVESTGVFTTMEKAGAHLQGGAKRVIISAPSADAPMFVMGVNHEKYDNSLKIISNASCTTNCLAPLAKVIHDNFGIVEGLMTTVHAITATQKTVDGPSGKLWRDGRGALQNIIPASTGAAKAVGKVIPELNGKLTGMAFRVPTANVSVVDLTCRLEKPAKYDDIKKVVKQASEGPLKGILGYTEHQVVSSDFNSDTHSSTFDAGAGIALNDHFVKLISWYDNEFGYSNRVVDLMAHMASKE
# Cytochrome P450 3A4 (Homo sapiens), sequence (P08684 whole entry, looked up): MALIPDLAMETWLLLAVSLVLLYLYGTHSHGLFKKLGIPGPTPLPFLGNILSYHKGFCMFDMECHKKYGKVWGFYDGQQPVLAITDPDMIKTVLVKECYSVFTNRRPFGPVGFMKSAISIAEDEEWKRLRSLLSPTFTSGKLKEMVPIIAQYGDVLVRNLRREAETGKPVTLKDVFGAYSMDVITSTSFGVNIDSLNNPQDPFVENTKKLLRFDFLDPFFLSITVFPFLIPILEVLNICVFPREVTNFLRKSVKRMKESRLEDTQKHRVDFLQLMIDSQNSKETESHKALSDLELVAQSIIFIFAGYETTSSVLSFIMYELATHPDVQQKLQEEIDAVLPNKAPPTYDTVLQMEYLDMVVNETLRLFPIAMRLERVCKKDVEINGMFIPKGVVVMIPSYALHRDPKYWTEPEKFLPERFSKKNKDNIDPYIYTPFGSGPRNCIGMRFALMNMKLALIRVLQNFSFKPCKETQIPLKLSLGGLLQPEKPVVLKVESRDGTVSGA
# Cytochrome P450 2C19 (Homo sapiens), sequence (P33261 whole entry, looked up): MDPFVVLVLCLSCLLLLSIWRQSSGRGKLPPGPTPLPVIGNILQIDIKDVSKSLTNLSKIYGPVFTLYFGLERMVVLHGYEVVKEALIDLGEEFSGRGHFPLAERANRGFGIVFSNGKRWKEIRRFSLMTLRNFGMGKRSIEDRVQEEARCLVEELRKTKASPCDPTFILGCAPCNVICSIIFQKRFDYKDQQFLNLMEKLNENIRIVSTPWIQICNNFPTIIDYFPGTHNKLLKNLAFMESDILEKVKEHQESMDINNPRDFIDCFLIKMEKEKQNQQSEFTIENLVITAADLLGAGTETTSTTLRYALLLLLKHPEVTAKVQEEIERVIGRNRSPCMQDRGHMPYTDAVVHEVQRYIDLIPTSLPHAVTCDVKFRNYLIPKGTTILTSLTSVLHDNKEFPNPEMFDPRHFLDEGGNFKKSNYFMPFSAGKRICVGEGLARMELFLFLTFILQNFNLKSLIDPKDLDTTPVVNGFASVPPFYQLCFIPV
structure (smiles),measurement,setting,value
CCCCOC(=O)[C@@H](C)Oc1ccc(Oc2ccc(C(F)(F)F)cn2)cc1,AC50,[1],20 µM (active)
same,outcome,[2],inactive
same,AC50,[3],5.45 µM (active)
same,outcome,[4],inactive
same,outcome,[5],inactive
same,outcome,[6],inactive
same,outcome,[7],inactive
same,outcome,[8],inactive
same,outcome,[9],inactive
same,outcome,[10],inactive
same,outcome,[11],inactive
COC(=O)c1c(Cl)nn(C)c1S(=O)(=O)NC(=O)Nc1nc(OC)cc(OC)n1,outcome,[1],inactive
same,outcome,[2],inactive
same,AC50,[3],58.9 µM (active)
same,outcome,[4],inactive
same,AC50,[5],4.62 µM (active)
same,outcome,[7],inactive
same,outcome,[8],inactive
same,outcome,[12],inactive
same,outcome,[13],inactive
same,outcome,[9],inactive
same,outcome,[14],inactive
same,outcome,[10],inactive
COc1nc(C)nc(NC(=O)NS(=O)(=O)c2ccccc2OCCCl)n1,outcome,[1],inactive
same,outcome,[2],inactive
same,outcome,[3],inactive
same,outcome,[4],inactive
same,outcome,[15],inactive
same,AC50,[5],6.77 µM (active)
same,outcome,[12],inactive
same,outcome,[9],inactive
same,outcome,[11],inactive
COC(=O)c1ccc(I)cc1S(=O)(=O)NC(=O)Nc1nc(C)nc(OC)n1,outcome,[1],inactive
same,outcome,[2],inactive
same,outcome,[3],inactive
same,outcome,[4],inactive
same,outcome,[15],inactive
same,outcome,[6],inactive
same,outcome,[13],inactive
same,outcome,[9],inactive
same,outcome,[11],inactive
N#CSCSc1nc2ccccc2s1,outcome,[16],inactive
same,AC50,[1],4.74 µM (active)
same,outcome,[2],inactive
same,AC50,[3],0.651 µM (active)
same,outcome,[4],inactive
same,outcome,[5],inactive
same,outcome,[7],inactive
same,outcome,[8],inactive
same,outcome,[12],inactive
same,outcome,[13],inactive
same,outcome,[9],inactive
same,AC50,[14],34.1 µM (active)
CCCCC(CC)CN1C(=O)C2C3C=CC(C3)C2C1=O (stereo not drawn),AC50,[1],20 µM (active)
same,outcome,[2],inactive
same,AC50,[3],13 µM (active)
same,AC50,[4],9.04 µM (active)
same,AC50,[5],20 µM (active)
same,outcome,[12],inactive
same,outcome,[13],inactive
same,outcome,[9],inactive
same,AC50,[10],4.6 µM (active)
c1ccc2[nH]c(-c3cscn3)nc2c1,outcome,[17],inactive
same,AC50,[1],0.226 µM (active)
same,outcome,[2],inactive
same,AC50,[3],52.8 µM (active)
same,outcome,[4],inactive
same,outcome,[10],inactive
COCCO,outcome,[16],inactive
same,outcome,[2],inactive
same,outcome,[3],inactive
same,outcome,[18],inactive
same,outcome,[6],inactive
same,outcome,[8],inactive
same,outcome,[12],inactive
same,outcome,[13],inactive
same,outcome,[14],inactive
CCCN(CCC)C(=O)SCC,outcome,[1],inactive
same,outcome,[2],inactive
same,outcome,[3],inactive
same,AC50,[4],0.0274 µM (active)
same,outcome,[4],inactive
same,outcome,[15],inactive
same,outcome,[18],inactive
same,outcome,[5],inactive
same,outcome,[6],inactive
same,outcome,[8],inactive
same,outcome,[12],inactive
same,outcome,[13],inactive
same,outcome,[9],inactive
same,outcome,[14],inactive
same,AC50,[10],381 nM (active) and 209 nM (active)
same,outcome,[11],inactive
S=C([S-])NCCNC(=S)[S-].[Mn+2],outcome,[16],inactive
same,outcome,[1],inactive
same,outcome,[2],inactive
same,AC50,[3],1.04 µM (active)
same,outcome,[5],inactive
same,outcome,[8],inactive
same,AC50,[13],1.9 µM (active)
COC(=O)c1ccccc1S(=O)(=O)NC(=O)Nc1nc(OC(F)F)cc(OC(F)F)n1,AC50,[1],0.0569 µM (active)
same,outcome,[2],inactive
same,AC50,[3],3.02 µM (active)
same,outcome,[4],inactive
same,outcome,[15],inactive
same,outcome,[7],inactive
same,outcome,[8],inactive
same,outcome,[12],inactive
same,outcome,[9],inactive
same,outcome,[10],inactive
same,outcome,[11],inactive
CC(C)(c1ccc(O)cc1)c1ccc(O)cc1,outcome,[1],inactive
same,outcome,[2],inactive
same,AC50,[3],57 µM (active) and 66.2 µM (active)
same,outcome,[4],inactive
same,outcome,[15],inactive
same,outcome,[18],inactive
same,outcome,[5],inactive
same,outcome,[7],inactive
same,outcome,[12],inactive
same,outcome,[9],inactive
same,outcome,[10],inactive
CCOC(=O)NCCOc1ccc(Oc2ccccc2)cc1,outcome,[17],inactive
same,outcome,[1],inactive
same,outcome,[2],inactive
same,AC50,[3],15.4 µM (active)
same,AC50,[4],12.1 µM (active)
same,outcome,[15],inactive
same,outcome,[18],inactive
same,outcome,[7],inactive
same,outcome,[13],inactive
same,outcome,[9],inactive
same,AC50,[10],10.8 µM (active)
